Data: PubChem BioAssay (EPA / NIEHS)
Inconclusive results are not listed. Activity calls are given as the source filed them. Rule for the calls: active = hit-call score of the fitted dose curve at least 0.9, where 1 is the maximum; inconclusive = response in the unintended direction; inactive = score below 0.9.

The molecules below were run on Brachyury (BRA) Protein Expression, Deisenroth Lab, TBXT (gene 6862) (assay: CCTE_Deisenroth_DEVTOX-GLR_Pluri_BRA: CCTE's DevTox GLR-Pluri Assay Evaluation of Brachyury (BRA) Protein Expression, Deisenroth Lab (AID 2284429)).
Method: CCTE_Deisenroth_DEVTOX-GLR_Pluri assay is a cell-based, multiplex-readout assay that uses RUES2-GLR, a human pluripotent cell line, with measurements taken at 48 hours after chemical dosing in a 384-well microplateCCTE_Deisenroth_DEVTOX-GLR_Pluri_BRA is 1 of 4 assay components calculated from the CCTE_Deisenroth_DEVTOX-GLR_Pluri assay and it measures an the percentage of cells in an mesoderm state. Using a type of inducible fluorescent protein reporter, gain-of-signal activity can be used to understand changes in gene expression with fluorescent microscopy. The percentage of BRA+ cells are determined by calculating the number of BRA+ cells divided by the cell count. To generalize the intended target to other relatable targets, this assay component is annotated to the transcription factor intended target family, where the subfamily is T-box protein.Data from the assay component CCTE_Deisenroth_DEVTOX-GLR_Pluri_BRA was analyzed as 1 assay endpoint. The endpoint is the percent BRA+ cell population minus the 0.2% DMSO control in the CCTE_Deisenroth_DEVTOX-GLR_Pluri assay. Furthermore, this assay endpoint can be referred to as a secondary readout, because this assay has produced multiple assay endpoints where this one serves as a measure of mesoderm differentiation.
All assay protocols are aligned to the DevTox GLR-Endo assay workflow. Cells are seeded into 384-well microplates for 24 hours prior to initiating differentiation in defined media for a total duration of 48 hours. A total of two chemical exposures are administered in 24-hour intervals during the 48-hour differentiation period. At the assay termination point, cells are fixed and stained with a fluorescent dye demarcating the nucleus. High-content imaging is used to acquire brightfield and fluorescent channel images across 5 fields per well. Cell identification and mean biomarker fluorescence intensities are calculated with image analysis software to determine the total cell counts for viability assessment and the biomarker expression frequency for each lineage-dependent assay. A typical experimental design tests a 10-point concentration series (1 nM - 200 uM) for 28 compounds in single technical replicate. Assay plate controls include non-differentiated pluripotent cells (baseline control), lineage-specific differentiated cells (differentiation control), and DMSO solvent exposed differentiated cells (solvent control). Experiments typically comprise a minimum of four experimental replicates (n=4).

SMILES | AC50 | outcome
O=C(c1ccc(F)cc1)C1CCN(CCn2c(=O)[nH]c3ccccc3c2=O)CC1 | 127 µM (active) | 
O=c1[nH]c(=O)n([C@H]2C[C@H](O)[C@@H](CO)O2)cc1Br | 79.6 µM (active) | 
CC1=C(/C=C/C(C)=C/C=C/C(C)=C\C(=O)O)C(C)(C)CCC1 | 16.7 µM (active) | 
CNC(=O)c1cc(Oc2ccc(NC(=O)Nc3ccc(Cl)c(C(F)(F)F)c3)cc2)ccn1 | 1.3 µM (active) | 
CN1CCN2c3ccccc3Cc3ccccc3C2C1 (stereo not drawn) | 100 µM (active) | 
CCN(CC)CCNC(=O)c1c(C)[nH]c(/C=C2\C(=O)Nc3ccc(F)cc32)c1C | 0.264 µM (active) | 
Cc1nc2sccn2c(=O)c1CCN1CCC(=C(c2ccc(F)cc2)c2ccc(F)cc2)CC1 | 24.1 µM (active) | 
Nc1cccc2c1CN(C1CCC(=O)NC1=O)C2=O (stereo not drawn) |  | inactive
O=C1Cc2cc(CCN3CCN(c4nsc5ccccc45)CC3)c(Cl)cc2N1 | 4.26 µM (active) | 
Cc1nc(Nc2ncc(C(=O)Nc3c(C)cccc3Cl)s2)cc(N2CCN(CCO)CC2)n1 | 0.0529 µM (active) | 
COc1cc2ncnc(Nc3ccc(F)c(Cl)c3)c2cc1OCCCN1CCOCC1 |  | inactive
Cc1ccc(NC(=O)c2ccc(CN3CCN(C)CC3)cc2)cc1Nc1nccc(-c2cccnc2)n1 | 23.2 µM (active) | 
CCCCCN=C(N)N/N=C/c1c[nH]c2ccc(OC)cc12 | 5.27 µM (active) | 
